High-throughput results (PubChem BioAssay)
KB-3-1 tox = KB-3-1 parental cell cytotoxicity; KB-3-1 viability, CellTiter-Glo ATP luminescence, 72 h; Potency, µM (doses to about 46.1 µM), actives largely listed as cytotoxic; 1.4% of 400,000 active; AID 1347075; note: % is set by controls: 0 for no effect and ±100 for the full control effect; nearly all actives have a fitted effect of over 60% in size
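Cytotoxicity in the drug-sensitive parental line KB-3-1 was scored as loss of CellTiter-Glo luminescence following 72 h incubation with compound. Values come from curve fitting of normalized concentration-response data.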
PINK1 expr mod = modulators of PINK1 expression; PINK1 immunofluorescence, high-content cytometry, 24 h; Potency, µM (top dose mostly 76.6 µM), for the others: at the highest dose activation (PINK1 increase), hits mostly activators; 0.2% of 410,000 active; AID 624263; active = well fitted activation curve with a large enough effect; inconclusive = small, poorly fitted or top-dose-only effect; cell line not stated here; note: % of control where 0% means no effect; nearly all actives have a fitted effect of over 65% in size
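Decision-based qHTS: stable cells, 24 h exposure to five compound concentrations, CCCP as control. Fixed cells stained for PINK1 plus nuclear, mitochondrial and cell markers, cytometer read.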
KB-V1 MDR tox = kills drug-selected multidrug resistant KB-V1 cells | KB-V1 MDR cells viability, CellTiter-Glo, 72 h | Potency, µM (highest dose often 46.1 µM), actives largely listed as cytotoxic | 3.4% of 400,000 active; note: % is set by controls: 0 for no effect and ±100 for the full control effect; nearly all actives have a fitted effect of over 60% in size
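KB-V1 MDR subline cells in DMEM (phenol-red free, 10% FBS) exposed to compounds in qHTS concentration series for 72 h at 37 degrees C. Viability read by CellTiter-Glo luminescence; concentration-effect curves fitted after normalization and correction.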
MCF10A rereplic = DNA re-replication induction in MCF 10a cells; MCF 10A DNA re-replication, Hoechst nuclear intensity, 48 h; Potency, µM (series often up to 46.1 µM), without a hit: at the top dose activity, positive = re-replication, actives largely listed as activators; 2.9% of 350,000 active; AID 624296; note: % of control where 0% means no effect; nearly all actives have a fitted effect of over 50% in size
TSG101-PTAP inh = blocks PTAP/TSG101 interaction to inhibit HIV-1 budding | 340,000 tested, under 10 active | AID 493005 | Fluorescence polarization, FITC-PTAP peptide / Tsg101 binding | Potency, µM (highest dose often 115 µM), inactives show top-dose activity change, negative = inhibition, actives largely listed as inhibitors; active = well fitted inhibition curve with a large enough effect in the main read-out, with a control signal flat, not every such curve was filed as active; inconclusive = small, poorly fitted or top-dose-only effect, or effect the other way, or a change in a side signal; inactive = no such curve, though single readings can be large or run the other way; note: % of control where 0% means no effect
Target sequence (Q99816 whole entry, looked up): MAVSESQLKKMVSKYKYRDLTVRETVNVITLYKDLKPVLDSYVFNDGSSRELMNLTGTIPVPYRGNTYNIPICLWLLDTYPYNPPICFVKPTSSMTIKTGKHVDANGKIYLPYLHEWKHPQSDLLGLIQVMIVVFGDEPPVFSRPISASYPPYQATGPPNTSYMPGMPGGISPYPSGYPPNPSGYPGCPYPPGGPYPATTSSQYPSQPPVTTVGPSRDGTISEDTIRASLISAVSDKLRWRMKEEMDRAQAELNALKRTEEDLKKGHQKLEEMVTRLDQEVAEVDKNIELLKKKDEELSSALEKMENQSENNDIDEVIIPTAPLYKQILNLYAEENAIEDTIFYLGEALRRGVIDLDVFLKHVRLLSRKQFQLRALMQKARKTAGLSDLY
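Steps: Tsg101 binding domain dispensed (10 uM final), compounds pinned in DMSO, FITC-labeled PTAP-motif peptide added (50 nM final); after 20 min binding at room temperature, polarization measured.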
SW480 rereplic = inducers of DNA re-replication in SW480 colon cancer cells. SW480 DNA re-replication, Hoechst DNA content imaging, 48 h. Potency, µM (series often up to 46.1 µM), without a hit: top-dose re-replication activation, hits mostly activators. 1.8% of 340,000 active; note: % of control where 0% means no effect; nearly all actives have a fitted effect of over 55% in size
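Compounds, transferred as 23 nL by pin tool, were incubated with cells for 48 hr; DNA content per nucleus was then quantified by Hoechst staining and fluorescence plate imaging.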
* hit, by the source's call; i = inactive; ? = inconclusive; · = no result shown; ! = not confirmed by another sample; [ ] = another dose, or the depositor's remark. In the library only some 6.8% were active in any assay of this set; here they are far more common. Unless noted, calls come from the whole dose curve; as a rule, active = well fitted curve in the direction sought with a large enough effect; inconclusive = small, poorly fitted or top-dose-only effect, or another doubt; inactive = no such curve, though single readings can be large; an effect the other way counts as inactive or inconclusive. Potency is the fitted concentration of half-maximal effect.

SMILES	KB-3-1 tox	PINK1 expr mod	KB-V1 MDR tox	MCF10A rereplic	TSG101-PTAP inh	SW480 rereplic
CN(C)C(=O)Oc1ccc(OCc2n(C)c3ccccc3[n+]2C)cc1	?	2.2%	i	4.5%	-2.6%	16.4µM*
Cc1cccc(-n2c(/C=C/c3c[nH]c4ccccc34)nc3ccccc3c2=O)c1	i	12.4%	?	·	·	·
CCOC(=O)C1C(=O)NC2(C)CC1c1cc(OC)ccc1O2 (stereo not drawn)	i	·	i	?	0.7%	7.5%
Cc1cccn2c(=O)c3cc(C(=O)N4CCC5(CC4)OCCO5)n(C)c3nc12	3.26µM*	16.7%	3.66µM*	2.59µM*	-2.8%	7.31µM*
CCOC(=O)Cn1cc([N+](=O)[O-])nc1[N+](=O)[O-]	i	0.2%	i	13.8%	2.8%	23.1µM*
COC(=O)C(Cc1ccc(N(CCCl)CCCl)cc1)N=Cc1ccccc1O (stereo not drawn)	?	-1.9%	i	11.6µM*	4.4%	1.03µM*
Cc1onc(-c2ccccc2)c1C(=O)N[C@@H]1C(=O)N2[C@@H]1SC(C)(C)[C@@H]2C(=O)O	·	·	·	6.7%	·	-6.4%
COC(=O)c1nc(-c2ccc3c(n2)C(=O)C(N)=C(OC)C3=O)c(N)c(-c2ccc(OC)c(OC)c2O)c1C	?	3.2%	10.3µM*	?	0.4%	?
COc1cc2c(cc1C=O)OCO2	i	0.0%	?	-4.2%	-1.3%	-8.7%
C/C=C(\C)C(=O)N[C@@H](c1ccccc1)[C@@H](O)C(=O)O[C@H]1C[C@@]2(O)[C@@H](OC(=O)c3ccccc3)C3[C@](C)(C(=O)[C@H](O)C(=C1C)C2(C)C)[C@@H](O)C[C@H]1OC[C@@]31OC(C)=O (stereo partly drawn)	?	10.1%	i	?	-2.7%	8.2µM*
COc1ccc2c(c1OC)C(=O)O[C@H]2[C@@H]1c2cc3c(cc2CCN1C)OCO3	i	2.1%	i	-10.8%	0.0%	-12.3%
c1ccc2ccccc2c1	?	-0.6%	i	-1.9%	0.8%	-0.8%
CC(=O)OC(C)(C)/C=C/C(=O)C(C)(O)C1C(O)CC2(C)C3CC=C4C(CC(O)C(=O)C4(C)C)C3(C)C(=O)CC12C (stereo not drawn)	0.164µM*	-7.2%	0.461µM*	?	-1.6%	0.0116µM*
COc1cc(C)c(C(=O)CC(=O)c2c(C)cc(OC)cc2C)c(C)c1	i	15.3%	i	16.4µM*	-3.5%	16.4µM*
COc1ccc(S(=O)(=O)N2c3ccc(F)cc3CCC2C)cc1 (stereo not drawn)	1.64µM*	3.7%	1.64µM*	0.92µM*	-0.5%	?
Cc1cc(-n2c(/C=C/c3cccs3)nc3ccccc3c2=O)ccc1Br	i	0.1%	i	·	·	·
CC(C)(C)NCC1(CO)SC(N)=NC1=O (stereo not drawn)	i	7.6%	i	20.6µM*	-9.7%	?
CC1=C/C(=N\NC(=S)NCCc2ccccc2)CC(C)(C)C1	i	2.7%	i	?	-0.9%	5.6%
COC1C(C)OC(OC2CC(C)(O)Cc3cc4c(c(O)c32)C(=O)c2c(O)cc3c(c2C4=O)OC2OC3(C)C(O)C(N(C)C)C2O)C(OC)C1(C)OC (stereo not drawn)	0.461µM*	-6.5%	i	-9.5%	?	-7.8%
CC1=CC2OC3CC4OC(=O)C=CC=CC(C(C)O)OCC(O)C(C)CC(=O)OCC2(CC1O)C4(C)C31CO1 (stereo not drawn)	0.0092µM*	-1.0%	?	48.0%	-7.7%	14.1%
CC1Cc2ccccc2CN1 (stereo not drawn)	i	·	i	·	·	·
COc1ccccc1CCNC1C2CC3CC(C2)CC1C3 (stereo not drawn)	i	-1.1%	14.6µM*	14.1%	-3.3%	?
C[C@]12CC[C@H](O)CC1=CC[C@@H]1[C@@H]2CC[C@]2(C)C(=O)CC[C@@H]12	i	1.5%	?	1.8%	6.1%	-1.0%
O=C(c1cccc2ccccc12)C1CCCN(Cc2ccon2)C1 (stereo not drawn)	i	1.7%	i	5.7%	-3.9%	?
Cc1ccccc1-n1nc(C)c2c1NC(=O)CSC2c1ccccc1C(F)(F)F (stereo not drawn)	?	3.7%	i	·	·	·
SMILES	KB-3-1 tox	PINK1 expr mod	KB-V1 MDR tox	MCF10A rereplic	TSG101-PTAP inh	SW480 rereplic
CCOc1ccc(-n2c(/C=C/c3ccccc3)nc3ccccc3c2=O)cc1	i	-0.2%	i	·	·	·
Cc1ccsc1-c1nc(CSCC(=O)N2CCC3(CC2)OCCO3)c(C)o1	i	-1.1%	?	11.0%	-8.2%	-10.0%
c1ccc(N2CCCC3(CCNCC3)C2)nc1	·	-0.5%	·	·	·	·
CN1CC[C@@]2(CCCN(C(=O)c3ccncc3)C2)C1	·	0.9%	·	·	·	·
CCCCn1nnnc1C(CCc1ccccc1)N1CCC(n2c(=O)[nH]c3ccccc32)CC1 (stereo not drawn)	?	-1.6%	4.11µM*	·	·	·
COc1cc([C@@H]2c3cc4c(cc3[C@@H](OC)[C@H]3COC(=O)[C@H]23)OCO4)cc(OC)c1O	?	-1.1%	?	?	-2.7%	5.17µM*
CN(C(=O)CSc1nnc(COc2ccccc2F)n1N)C1CCCCC1	i	-0.9%	i	-25.2%	-3.8%	-31.2%
Nc1ccc2c3c(cccc13)CC2	i	7.3%	i	16.4µM*	-12.7%	16.4µM*
OC12ONC(c3ccccn3)C1N1CCC2CC1 (stereo not drawn)	i	0.1%	i	7.31µM*	-3.3%	16.4µM*
NCC(=O)c1ccc(Cl)c(Cl)c1	?	·	i	·	·	·
O=C(Nc1ccccc1)N1CC[C@@]2(CCCNC2)C1	·	-1.0%	·	·	·	·
CC1=CC2/C=C(\C)CCC(O)C(O)/C=C/C(=O)C23C(=O)NC(CC(C)C)C3C1C (stereo not drawn)	4.61µM*	-1.3%	?	?	-2.0%	18.4µM*
Cc1ccc(C)c(NP(=O)(Oc2ccccc2)Oc2ccccc2)c1	?	-3.7%	i	20.6µM*	-8.6%	-0.8%
C=C(C=O)CC1CC(O)[C@]2(C)OC3CC4OC5C[C@]6(C)O[C@]7(C)CCC8OC9C[C@]%10(C)OC%11C(C)=CC(=O)OC%11CC%10OC9C[C@@H](C)C8OC7CC6O[C@]5(C)CC5OC5C4OC3CC2O1 (stereo partly drawn)	11.6µM*	9.6%	i	4.61µM*	-0.4%	5.8µM*
CC12CCC3C(CC=C4CC(O)CCC43C)C1C/C(=C\c1ccccc1F)C2=O (stereo not drawn)	i	9.7%	i	6.51µM*	-3.2%	7.6%
COc1ccc(NC(=O)N2CCC3(CC2)CCN(C(=O)Oc2ccccc2)CC3)cc1	·	-0.7%	·	·	·	·
